Key:
[1] = biological target: T1, Aspartate--tRNA(Asp/Asn) ligase (Mycobacterium tuberculosis (strain ATCC 25618 / H37Rv)) (UniProt P9WFW3); test: Assay for Asp RNA synthetase-1 from Mycobacterium tuberculosis; assay type: functional; parameters: scale not given: direction of the effect not stated beside the values; details: 30 µM; note: in the data most compounds retested in dose-response had high values
T1 sequence (whole entry): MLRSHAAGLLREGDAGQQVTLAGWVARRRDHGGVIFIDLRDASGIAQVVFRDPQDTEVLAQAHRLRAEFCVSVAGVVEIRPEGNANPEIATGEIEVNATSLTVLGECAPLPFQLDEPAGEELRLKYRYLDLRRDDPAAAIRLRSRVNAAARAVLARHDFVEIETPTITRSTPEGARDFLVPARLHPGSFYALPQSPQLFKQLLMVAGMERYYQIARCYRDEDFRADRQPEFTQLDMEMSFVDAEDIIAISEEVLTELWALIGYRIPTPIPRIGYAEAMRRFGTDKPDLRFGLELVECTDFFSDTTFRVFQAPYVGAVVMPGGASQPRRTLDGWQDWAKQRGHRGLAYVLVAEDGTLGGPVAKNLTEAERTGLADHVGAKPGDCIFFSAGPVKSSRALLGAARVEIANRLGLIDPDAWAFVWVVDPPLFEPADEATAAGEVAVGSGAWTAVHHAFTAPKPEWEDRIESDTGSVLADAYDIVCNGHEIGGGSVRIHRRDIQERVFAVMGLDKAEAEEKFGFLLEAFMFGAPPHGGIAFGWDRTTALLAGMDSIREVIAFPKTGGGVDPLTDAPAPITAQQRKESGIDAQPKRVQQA

[2] = biological target: Shiga toxin 2 (Escherichia coli O157:H7) (UniProt P09385+P09386); test: E. coli 0.157:H7 Shiga Toxin SOP - stx2 screening assay; assay type: functional; parameters: scale not given: direction of the effect not stated beside the values; details: 30 µM

| Structure (SMILES) | Percent Effect [1] [%] | Percent Effect [2] [%] |
| --- | --- | --- |
| Cc1nn(C)c(N(C)C)c1CNCCCN(C)S(C)(=O)=O | -6.1 | -43.8 |
| COc1ccc(CN2CCOC3(CCCN(c4nnc(C)o4)C3)C2)cc1 (stereo not drawn) | -5.88 | 7.44 |
| NC(=O)c1ccc(S(=O)(=O)NC(=O)COc2ccc3c(c2)CCC3)cc1 | -2.01 | 13.5 |
| CCc1nc(CC(=O)N2CCCC2Cn2cccn2)cs1 (stereo not drawn) | 0.426 | 10.2 |
| CCc1nc(C2CCCN2C(=O)c2ccoc2C)no1 (stereo not drawn) | 1.77 | -24 |
| CCOc1ccc(Cl)cc1C1CCCN1 (stereo not drawn) | 3.74 | 5.67 |
| COC(=O)N1CCCC(C(=O)NCc2cc3cccc(OC)c3o2)C1 (stereo not drawn) | -0.457 | 14.7 |
| COc1cccc(S(=O)(=O)NC(=O)COc2c(C)cccc2C)c1 | -3 | 6.76 |
| CC(C)N(C)C(=O)C1=NOC2(CCN(C(=O)c3ccncc3)C2)C1 (stereo not drawn) | -1.05 | -7.21 |
| O=C(CCCc1cn[nH]c1)N1C[C@@H](CN2CCOCC2)[C@@H](CO)C1 | 4.17 | -29.7 |
| CC(C)c1nnc(CN2CCCC2Cn2cncn2)o1 (stereo not drawn) | -1.37 | -22.4 |
| CCN1CC2(CC1=O)CN(Cc1cnn(C)c1)CCN(C(C)=O)C2 (stereo not drawn) | 1.68 | -2.37 |
| CN(C)CC1CSCCCN1C(=O)c1ccc(C(C)(C)C)cc1 (stereo not drawn) | -2.32 | 10.3 |
| CS(=O)(=O)NCc1cn2c(n1)CN(C(=O)c1ccc[nH]1)CC2 | 1.81 | -6.4 |
| Cc1cc(C)n(CC2CN(Cc3cscn3)CCO2)n1 (stereo not drawn) | -1.81 | -3.38 |
| O=C(CCC(=O)N1CCCC1c1cccs1)N1CCc2sccc2C1 (stereo not drawn) | -0.31 | -7.21 |
| Cc1csc(C2CCCN(C(=O)c3cnc[nH]3)C2)n1 (stereo not drawn) | 5.76 | 16.6 |
| O=C1CC[C@H]2CN(Cc3ccc(Cl)s3)CC[C@H]2N1CCc1c[nH]cn1 | 0.912 | -115 |
| CC(=O)N1CCCC(c2ccc(Nc3nc(C)cc(C)n3)cn2)C1 (stereo not drawn) | -1.31 | 3.11 |
| Cc1cnn(CCNCc2ccccc2C#N)c1 | -1.14 | 12.5 |

| Structure (SMILES) | Percent Effect [1] [%] | Percent Effect [2] [%] |
| --- | --- | --- |
| O=C1N(c2ccccc2)Cc2nc(=O)[nH]n21 | -0.29 | -29.1 |
| Cc1nc(C)n(CC2CCCN(CC(=O)Nc3c(C)n[nH]c3C)C2)n1 (stereo not drawn) | -1.34 | 32.2 |
| NC(=O)c1cc(NC(=O)NCCc2cc(F)cc(F)c2)ccc1F | 4.79 | -82 |
| CCc1csc(C2CCCN(C(=O)c3c[nH]c(C)n3)C2)n1 (stereo not drawn) | -0.0911 | -10.2 |
| Cn1cc(CN2C[C@@H]3COC[C@]3(CNC(=O)c3ccsc3)C2)cn1 | 0.656 | -3.31 |
| Cc1nc(C)n(C2CCCN(C(=O)CCCOc3ccccc3)C2)n1 (stereo not drawn) | -1.97 | 3.84 |
| COc1cc(CNCc2ccc(NC(=O)NC(C)C)cc2)cc(OC)c1 | 1.67 | -65.1 |
| COc1ccc(C(=O)N2C[C@@H](C(=O)O)[C@H](c3ccccc3C)C2)c(O)c1 | 8.11 | 0.95 |
| Cc1cn(-c2ccccc2)nc1NS(=O)(=O)c1cc(C(=O)O)cs1 | 5.52 | -40 |
| O=C(c1ccco1)N1C[C@@H]2OCCN(CCN3CCCC3)[C@@H]2C1 | 7.66 | -2.25 |
| C=C(C)C(=O)N1CCC(C(=O)c2cc(C)cnc2N)CC1 | -5.78 | -12 |
| Cc1ccc2oc(C(=O)N3CCCC(c4noc(C)n4)C3)cc2n1 (stereo not drawn) | -6.59 | -27.4 |
| CCc1ccc(O)c(C(=O)NC2CCN(C(=O)OC)CC2)c1 | -2.88 | -48.7 |
| CC(=O)N1CCCC1c1csc(Nc2cnccn2)n1 (stereo not drawn) | 3.49 | 29.9 |
| CN(C)c1cc(C(=O)NCCc2nnc(-c3ccco3)[nH]2)ccn1 | -1.56 | -46.4 |
| COCc1nc(N(C)C)ncc1C(=O)Nc1ccn(C)n1 | -1.07 | -19.2 |
| CCOC[C@@H]1CCC[C@@]12CN(Cc1nccs1)CCO2 | -0.28 | 13.3 |
| CCCNC(=O)Nc1cccc2c1CCN(S(C)(=O)=O)C2 | 6.02 | -15 |
| CCC1=N[C@@]2(CC[C@@H]3CN(Cc4ccc(Cl)cc4)C[C@@H]32)C(=O)N1 | 0.626 | 3.7 |
